What all share (experiment): glycan array binding signal (z-score within array); higher = stronger binding
What all share (details): glycan notation: IUPAC condensed, linker removed

For assay [1], the target named is Man(a1-2)Man(a1-3)[Man(a1-6)]Man(a1-6)[Man(a1-2)Man(a1-3)]Man(b1-4)GlcNAc(b1-4)GlcNAc. The gist of the method:
(§1)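 The binding signal is a Z-score computed within each array. Data were drawn from 3228 arrays in the Consortium for Functional Glycomics database, restricted to those with a known protein sequence. Scores were averaged over arrays of the same protein sequence at different concentrations or buffers, and over linkers, and negative values can be taken as non-binding.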

The target in assay [2] is Man(a1-2)Man(a1-6)[Man(a1-3)]Man(a1-6)[Man(a1-2)Man(a1-2)Man(a1-3)]Man(b1-4)GlcNAc(b1-4)GlcNAc. In short, it runs like this:
as §1

The target of assay [3] is Man(a1-3)[Man(a1-6)]Man(a1-6)[Man(a1-2)Man(a1-3)]Man(b1-4)GlcNAc(b1-4)GlcNAc. In short, it runs like this: as §1
Assay [4] addresses Man(a1-3)[Man(a1-6)]Man(a1-6)[Man(a1-3)]Man(b1-4)GlcNAc(b1-4)GlcNAc. In short, it runs like this:
as §1

The target of assay [5] is Man(a1-3)[Man(a1-6)]Man(b1-4)GlcNAc(b1-4)GlcNAc. In short, it runs like this:
as §1

The target of assay [6] is Neu5Ac(a2-3)Gal(b1-4)GlcNAc(b1-2)Man(a1-3)[GlcNAc(b1-4)][Neu5Ac(a2-3)Gal(b1-4)GlcNAc(b1-2)Man(a1-6)]Man(b1-4)GlcNAc(b1-4)GlcNAc. In short, it runs like this: as §1
In assay [7] the target is Neu5Ac(a2-3)Gal(b1-4)GlcNAc(b1-3)[Neu5Ac(a2-3)Gal(b1-4)GlcNAc(b1-6)]GalNAc. The gist of the method: as §1
Assay [8] deals with Neu5Ac(a2-3)Gal(b1-4)[Fuc(a1-3)]GlcNAc(b1-6)[Gal(b1-3)]GalNAc. In short, it runs like this:
as §1

Assay [9] addresses Neu5Ac(a2-3)Gal6S(b1-4)GlcNAc. The gist of the method:
as §1

The target of assay [10] is Neu5Ac(a2-3)[GalNAc(b1-4)]Gal(b1-4)GlcNAc. The gist of the method: as §1
Assay [11] concerns the target Neu5Ac(a2-6)Gal(b1-4)GlcNAc. The gist of the method: as §1
Assay [12] addresses Neu5Ac(a2-6)Gal(b1-4)GlcNAc(b1-3)Gal(b1-4)GlcNAc(b1-2)Man(a1-3)[Neu5Ac(a2-6)Gal(b1-4)GlcNAc(b1-3)Gal(b1-4)GlcNAc(b1-2)Man(a1-6)]GalNAc. The gist of the method: as §1
The target of assay [13] is Neu5Ac(a2-6)Gal(b1-4)GlcNAc(b1-6)[Gal(b1-3)GlcNAc(b1-3)]Gal(b1-4)Glc. In short, it runs like this:
as §1

Assay [14] concerns the target Neu5Ac(a2-8)Neu5Ac(a2-3)[Gal(b1-3)GalNAc(b1-4)]Gal(b1-4)Glc. The gist of the method: as §1
Assay [15] addresses Neu5Ac(a2-8)Neu5Ac(a2-8)Neu5Ac(a2-8)Neu5Ac(a2-3)[GalNAc(b1-4)]Gal(b1-4)Glc. In short, it runs like this: as §1
Assay [16] deals with Neu5Gc(a2-3)Gal(b1-4)GlcNAc(b1-3)Gal(b1-4)GlcNAc(b1-2)Man(a1-3)[Neu5Gc(a2-3)Gal(b1-4)GlcNAc(b1-3)Gal(b1-4)GlcNAc(b1-2)Man(a1-6)]Man(b1-4)GlcNAc(b1-4)GlcNAc. In short, it runs like this:
as §1

Assay [17] addresses Neu5Gc(a2-3)Gal(b1-4)[Fuc(a1-3)]GlcNAc. The gist of the method: as §1
The target of assay [18] is Neu5Gc(a2-8)Neu5Gc(a2-3)Gal(b1-4)GlcNAc. The gist of the method: as §1

The sample as a whole holds a higher share of the strongest signals than the screen did.

The values below come from the supplement of paper PMC8728848.

B1: Nictaba (Nicotiana tabacum), Q94EW1 (protein)
chain: MQGQWIAARDLSITWVDNPQYWTWKTVDPNIEVAELRRVAWLDIYGKIETKNLIRKTSYAVYLVFKLTDNPRELERATASLRFVNEVAEGAGIEGTTVFISKKKKLPGELGRFPHLRSDGWLEIKLGEFFNNLGEDGEVEMRLMEINDKTWKSGIIVKGFDIRPN
For the molecule B1, the “glycan array binding signal (z-score)” value is 4.07 in [1]; 4.83 in [2]; 6.51 in assay [3]; 4.21 in assay [4]; 3.44 in assay [5]; -0.37 in assay [6]. Moreover, the “glycan array binding signal (z-score)” value in [7] is -0.389; in [8], -0.249; in [9], -0.272; in assay [10], -0.269; in assay [11] it was -0.276; in assay [12], 1.27. Besides, the “glycan array binding signal (z-score)” value in assay [13] is -0.387; in assay [14], -0.3; in assay [15], -0.244; in assay [16], 0.883; in [17], -0.366; in assay [18], -0.388.
